According to the supplement of paper PMC6555819:

Legend:
Experiment in all cases: PBM binding z-score (relative to random genomic background probes); higher = stronger binding; sequences stand for … in GC…GCGATTGACAGCGTAGAATGAAGG
[1] = system: FXR:RXRa (NR concentration 270 nM, RXRa partner concentration 90 nM)
In short: (§1)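 The probes on custom Agilent 4×180K protein-binding microarrays were double-stranded, with 34-nt variable regions bearing direct-repeat seeds, single-nucleotide variants, half-site ablations and random human genomic background sequences. Incubation lasted 1 h with ligand-free nuclear receptor dimers in PBS pH 7.4, 2% milk, 0.02% Triton X-100, 1 mM DTT, 0.2 mg/mL BSA and 0.4 mg/ml salmon testes DNA. Antibodies against each partner (one per run) detected bound dimers, and fluorescence scans were regression-normalized. Binding z-scores take the random background probes as reference.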

[2] = system: LXRa:RXRa (NR concentration 270 nM, RXRa partner concentration 90 nM)
In short: as §1

[3] = system: LXRa homodimer (NR concentration 270 nM)
In short: as §1

[4] = system: LXRb:RXRa (NR concentration 270 nM, RXRa partner concentration 90 nM)
In short: as §1

[5] = system: LXRb homodimer (NR concentration 270 nM)
In short: as §1

[6] = system: PPARa:RXRa (NR concentration 270 nM, RXRa partner concentration 90 nM)
In short: as §1

[7] = system: PPARg:RXRa (NR concentration 180 nM, RXRa partner concentration 90 nM)
In short: as §1

[8] = system: PPARg:RXRa 270nM:90nM, anti-RXR (NR concentration 270 nM, RXRa partner concentration 90 nM)
In short: as §1

[9] = system: PPARg:RXRa 30nM:10nM, anti-RXR (NR concentration 30 nM, RXRa partner concentration 10 nM)
In short: as §1

[10] = system: PPARg:RXRa 90nM:30nM, anti-RXR (NR concentration 90 nM, RXRa partner concentration 30 nM)
In short: as §1

Sequence | PBM binding z-score [1] | PBM binding z-score [2] | PBM binding z-score [3] | PBM binding z-score [4] | PBM binding z-score [5] | PBM binding z-score [6] | PBM binding z-score [7] | PBM binding z-score [8] | PBM binding z-score [9] | PBM binding z-score [10]
TCTCGGATGACACGAAGGTCAGAGCTTTCCAGAG | 2.3 | 1.55 | 0.495 | 1.4 | -0.796 | 2.24 | 0.758 | 2.21 | 2.77 | 2.56
CGAACTAGGTCAGCACAGGACAGTGAAGGATGAT | 1.86 | 1.18 | -0.345 | 0.466 | -0.737 | 3.51 | 6.07 | 5.31 | 2.4 | 4.32
GCTGACGGGTCAAAGGTTATAGCATGAATAGAAT | 7.43 | 5.45 | 0.433 | 5.53 | -0.231 | 6.99 | 9.41 | 8.11 | 7.21 | 8.55
CCGACTGGTGCAGAAAGGTTACCATACCATCCGG | 0.086 | 0.429 | -0.181 | 0.491 | -0.9 | 1.73 | 0.848 | 1.18 | -0.313 | 0.336
ATATGTAGGTTAAGGGTTATTCAGGTTGGTTCGC | 2.31 | 3.16 | 1.3 | 2.8 | 1.11 | 5.82 | 10.4 | 8.81 | 8.91 | 9.75
AGAATGAGGTTCTTAAGATCAGGGAATTGCGGTC | -0.335 | -0.575 | -0.571 | -0.551 | -0.54 | -0.0387 | 0.197 | -0.0485 | -0.306 | 0.0331
TAGCCTAGATCAGATCGGGCCAGTATACGCTATA | -0.847 | -1.11 | -0.829 | -1.18 | -1.2 | -1.18 | 0.218 | -0.582 | -0.499 | -0.448
CCTTACGGGTCACGAGGTTATAGTACGACGAGCG | 6.36 | 4.81 | 0.561 | 4.06 | 0.224 | 6.09 | 7.25 | 6.66 | 3.38 | 5.43
CTCGAAAGTTCGTGCTCAGGTGAGTATACCAAAC | 0.841 | 1 | 0.162 | 1.03 | -0.134 | 1.39 | -0.262 | 0.502 | 0.0705 | 0.433
ACTATTAGTTGAGACGAGGGCAACCTATAGGTTG | 0.678 | 0.287 | -0.0979 | 0.142 | 0.336 | 0.29 | 0.636 | -0.0542 | 0.31 | -0.00139
TGTCAAAGTTCAAAGGTAACGTACGTATCCACAC | 7.21 | 6.37 | 4.32 | 4.74 | 1.52 | 5.75 | 8.65 | 7.29 | 4.86 | 7.11
CCGACTGGGGCAGAATGGTTACCATACCATCCGG | -0.449 | -0.782 | -0.449 | -0.838 | -1.2 | -0.355 | 0.778 | -0.289 | -0.329 | -0.35
CGAACGAGGGCATGAGTTGAGAGCAAATGCCGAT | 0.636 | 0.355 | -0.664 | 0.203 | -1 | 1.65 | 1.42 | 1.4 | 0.0136 | 0.958
ACTATTAGTTGAGCCGAGGGCAACCGATAGGTTG | 0.981 | 0.0811 | -0.117 | -0.118 | 0.161 | 0.302 | 0.401 | -0.167 | -0.144 | -0.0304
CAAACTAGGTGACCGGAAGGTCAAAGTCCGCATG | 6.44 | 4.09 | 4.16 | 3.51 | 0.36 | 4.99 | 6.71 | 5.5 | 3.01 | 5.06
CAAACTTGGTCAAGGTCAAAGTCGGTTTGTGCCA | 4.61 | 4.38 | 2.94 | 3.8 | 0.689 | 4.46 | 2.73 | 3.77 | 1 | 2.73
CCTCGGAGGACAACAGGCGGTCAGAGCTGCCAGA | -0.211 | -0.0211 | 0.394 | -0.76 | -1.15 | -0.468 | -0.327 | -0.898 | -0.775 | -1.03
CTCGAAAGGTCGGTTGAGGTGCGTATACGGATAA | 2.39 | 1.39 | -0.235 | 1.24 | -0.239 | 2.3 | 0.2 | 0.942 | 0.258 | 0.457
ACTAGCAGGCGAAGGGTCACTCAAGATTAGTCCG | 2.18 | 2.19 | 0.132 | 2.12 | -0.71 | 3.72 | 5.6 | 5.62 | 3.86 | 6.27
TTACCAAGGTGAAAGGTCGTTCATGCACGCCTTG | 3.83 | 3.72 | 0.593 | 3.18 | -0.344 | 5.32 | 8.83 | 8.22 | 8.68 | 8.9
CGTCCAAGGTCGGCAGGTCAGTGAAAGCGACGTG | 1.48 | 0.7 | -0.723 | 0.338 | -1.39 | 1.95 | -0.15 | 0.764 | -0.459 | -0.168
CCTACTGGGCCAAAAGTCATTGATTCCAATGCTC | -0.29 | 0.0265 | -0.0792 | 0.111 | -0.713 | 3.54 | 7.06 | 7.89 | 8.84 | 9.3
GCGACTGGGGCAAAGCAGATTACCATAAGGTTGG | -0.443 | -0.606 | -0.499 | -0.352 | -0.97 | 0.454 | 1.36 | 0.951 | 0.202 | 0.481
GCTTGTAGATCAAGGTGAAGAAAGACTAAGCTAA | -0.249 | -0.317 | -0.489 | -0.225 | -0.819 | 0.597 | 0.122 | 0.939 | 0.103 | 0.281
CGAACTAGGTCATTGACGGGACAGTGAATAGTAA | 4.27 | 2.52 | 0.242 | 1.81 | -0.0446 | 4.64 | 7.48 | 6.38 | 3.39 | 5.82
